Measured values as given in PubChem BioAssay AID1159580 (chemical genetic matrix, 2015).
Hit rate of the full screen: of about 5,500 compounds, about 2,000 (36%) were called active. Another 18% or so got no clear call; they are omitted. No stated cut-off is given here; in the data, active means normalized growth mostly below about 0.91 (no sharp cut-off); inconclusive means no clear call, values can overlap the other calls; inactive means mostly above about 0.92. The list shows a part of the results.

Test: chemical genetic growth profiling, strain panel (AID 1159580);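 further: tested at 20 µM; growth read once vehicle control cultures reached saturation at 30 °C; 1 = growth at the plate median or of vehicle wells; lower values mean less growth of the strain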
Conditions: growth OD
[1] = S. cerevisiae deletion strains, locus YAR019C, strain CDC15, active compounds read low
[2] = S. cerevisiae deletion strains, locus YBL105C, strain PKC1, active compounds read low
[3] = S. cerevisiae deletion strains, locus YBR135W, strain CKS1, active compounds read low
[4] = S. cerevisiae deletion strains, locus YBR136W, strain MEC1, active compounds read low
[5] = S. cerevisiae deletion strains, locus YBR160W, strain CDC28, active compounds read low
[6] = S. cerevisiae deletion strains, locus YDL017W, strain CDC7, active compounds read low
[7] = S. cerevisiae deletion strains, locus YDL028C, strain MPS1, active compounds read low
[8] = S. cerevisiae deletion strains, locus YDL101C, strain DUN1, active compounds read low
[9] = S. cerevisiae deletion strains, locus YDL108W, strain KIN28, active compounds read low
[10] = S. cerevisiae deletion strains, locus YDL132W, strain cdc53, active compounds read low
[11] = S. cerevisiae deletion strains, locus YDL214C, strain PRR2, active compounds read low
[12] = S. cerevisiae deletion strains, locus YDR052C, strain DBF4, active compounds read low
[13] = S. cerevisiae deletion strains, locus YDR054C, strain cdc34, active compounds read low
[14] = S. cerevisiae deletion strains, locus YDR226W, strain ADK1, active compounds read low
[15] = S. cerevisiae deletion strains, locus YDR477W, strain SNF1, active compounds read low
[16] = S. cerevisiae deletion strains, locus YER123W, strain YCK3, active compounds read low
[17] = S. cerevisiae deletion strains, locus YER133W, strain GLC7, active compounds read low
[18] = S. cerevisiae deletion strains, locus YFL009W, strain cdc4, active compounds read low
[19] = S. cerevisiae deletion strains, locus YFL029C, strain CAK1, active compounds read low
[20] = S. cerevisiae deletion strains, locus YFR003C, strain YPI1, active compounds read low
[21] = S. cerevisiae deletion strains, locus YFR019W, strain FAB1, active compounds read low
[22] = S. cerevisiae deletion strains, locus YFR028C, strain CDC14, active compounds read low
[23] = S. cerevisiae deletion strains, locus YGR040W, strain KSS1, active compounds read low
[24] = S. cerevisiae deletion strains, locus YGR052W, strain FMP48, active compounds read low
[25] = S. cerevisiae deletion strains, locus YGR092W, strain DBF2, active compounds read low
[26] = S. cerevisiae deletion strains, locus YHR030C, strain SLT2, active compounds read low
[27] = S. cerevisiae deletion strains, locus YHR079C, strain IRE1, active compounds read low
[28] = S. cerevisiae deletion strains, locus YHR082C, strain KSP1, active compounds read low
[29] = S. cerevisiae deletion strains, locus YHR205W, strain SCH9, active compounds read low
[30] = S. cerevisiae deletion strains, locus YIL147C, strain SLN1, active compounds read low
[31] = S. cerevisiae deletion strains, locus YJL095W, strain BCK1, active compounds read low
[32] = S. cerevisiae deletion strains, locus YJL128C, strain PBS2, active compounds read low
[33] = S. cerevisiae deletion strains, locus YJL157C, strain FAR1, active compounds read low
[34] = S. cerevisiae deletion strains, locus YJR016C, strain ILV3, active compounds read low
[35] = S. cerevisiae deletion strains, locus YJR066W, strain TOR1 (second series), active compounds read low
[36] = S. cerevisiae deletion strains, locus YJR066W, strain TOR1, active compounds read low
[37] = S. cerevisiae deletion strains, locus YKL048C, strain ELM1, active compounds read low
[38] = S. cerevisiae deletion strains, locus YKL067W, strain YNK1, active compounds read low
[39] = S. cerevisiae deletion strains, locus YKL101W, strain HSL1, active compounds read low
[40] = S. cerevisiae deletion strains, locus YKL193C, strain SDS22, active compounds read low
[41] = S. cerevisiae deletion strains, locus YKL203C, strain TOR2, active compounds read low
[42] = S. cerevisiae deletion strains, locus YLR113W, strain HOG1, active compounds read low
[43] = S. cerevisiae deletion strains, locus YLR133W, strain CKI1, active compounds read low
[44] = S. cerevisiae deletion strains, locus YLR403W, strain SFP1, active compounds read low
[45] = S. cerevisiae deletion strains, locus YML070W, strain DAK1, active compounds read low
[46] = S. cerevisiae deletion strains, locus YMR001C, strain CDC5, active compounds read low
[47] = S. cerevisiae deletion strains, locus YMR205C, strain PFK2 (second series), active compounds read low
[48] = S. cerevisiae deletion strains, locus YMR277W, strain FCP1, active compounds read low
[49] = S. cerevisiae deletion strains, locus YNL006W, strain LST8, active compounds read low
[50] = S. cerevisiae deletion strains, locus YNL020C, strain ARK1, active compounds read low
[51] = S. cerevisiae deletion strains, locus YNL161W, strain CBK1, active compounds read low
[52] = S. cerevisiae deletion strains, locus YNL183C, strain NPR1, active compounds read low
[53] = S. cerevisiae deletion strains, locus YNL207W, strain RIO2, active compounds read low
[54] = S. cerevisiae deletion strains, locus YNL222W, strain SSU72, active compounds read low
[55] = S. cerevisiae deletion strains, locus YNL307C, strain MCK1 (second series), active compounds read low
[56] = S. cerevisiae deletion strains, locus YOL078W, strain AVO1, active compounds read low
[57] = S. cerevisiae deletion strains, locus YOL136C, strain PFK27, active compounds read low
[58] = S. cerevisiae deletion strains, locus YOR061W, strain CKA2, active compounds read low
[59] = S. cerevisiae deletion strains, locus YOR119C, strain RIO1, active compounds read low
[60] = S. cerevisiae deletion strains, locus YOR231W, strain MKK1, active compounds read low
[61] = S. cerevisiae deletion strains, locus YOR329C, strain SCD5, active compounds read low
[62] = S. cerevisiae deletion strains, locus YPL031C, strain PHO85, active compounds read low
[63] = S. cerevisiae deletion strains, locus YPL153C, strain RAD53, active compounds read low
[64] = S. cerevisiae deletion strains, locus YPL204W, strain HRR25, active compounds read low
[65] = S. cerevisiae deletion strains, locus YPL209C, strain IPL1, active compounds read low
[66] = S. cerevisiae deletion strains, locus YPL256C, strain CLN2, active compounds read low
[67] = S. cerevisiae deletion strains, locus YPR025C, strain CCL1, active compounds read low
[68] = S. cerevisiae deletion strains, locus YPR106W, strain ISR1, active compounds read low
[69] = S. cerevisiae deletion strains, locus YPR111W, strain DBF20, active compounds read low
[70] = S. cerevisiae deletion strains, strain NNK1, active compounds read low
[71] = S. cerevisiae deletion strains, strain TSCII, active compounds read low

Measured: normalized growth

O=C(OCc1ccc(Oc2ccc(Cl)cc2Cl)c([N+](=O)[O-])c1)c1ccc([N+](=O)[O-])o1
inactive: [1] 0.98 | [2] 0.975 | [3] 0.981 | [4] 0.961 | [5] 0.97 | [6] 0.979 | [7] 0.958 | [8] 0.98 | [9] 0.969 | [10] 0.974 | [11] 1.01 | [12] 0.99 | [13] 0.968 | [14] 0.97 | [15] 0.971 | [16] 0.987 | [17] 0.995 | [18] 0.956 | [19] 0.978 | [20] 0.985 | [21] 0.99 | [22] 0.969 | [23] 0.977 | [24] 1.07 | [25] 0.957 | [26] 0.916 | [27] 0.997 | [28] 1.04 | [29] 0.93 | [30] 0.977 | [31] 0.993 | [32] 0.896 | [33] 0.987 | [34] 0.982 | [35] 0.971 | [36] 0.972 | [37] 0.991 | [38] 1 | [39] 0.983 | [40] 0.986 | [41] 1.07 | [42] 0.999 | [43] 0.985 | [44] 0.962 | [45] 1 | [46] 0.97 | [47] 1.01 | [48] 0.966 | [49] 0.986 | [50] 0.996 | [51] 0.987 | [52] 1.07 | [53] 0.982 | [54] 0.976 | [55] 0.987 | [56] 0.985 | [57] 1 | [58] 0.975 | [59] 1.03 | [60] 0.957 | [61] 0.982 | [62] 0.974 | [63] 0.976 | [64] 0.983 | [65] 0.983 | [66] 0.993 | [67] 0.979 | [68] 0.972 | [69] 0.958 | [70] 0.983 | [71] 0.968

O=C(N/N=C\c1ccc([N+](=O)[O-])o1)c1ccc(O)cc1
inactive: [26] 0.924 | [27] 0.936 | [31] 0.907 | [36] 0.883 | [42] 0.872 | [52] 0.869 | [60] 0.91 | [66] 0.956

O=C(SCc1c(Cl)cccc1Cl)c1ccc([N+](=O)[O-])o1
inactive: [1] 0.954 | [2] 0.96 | [3] 0.968 | [4] 0.969 | [5] 0.964 | [6] 0.967 | [7] 0.969 | [8] 0.978 | [9] 0.961 | [10] 0.967 | [12] 0.967 | [13] 0.95 | [14] 0.959 | [18] 0.955 | [19] 0.951 | [20] 0.962 | [22] 0.962 | [30] 0.972 | [31] 0.624 | [32] 0.868 | [34] 0.965 | [40] 0.954 | [46] 0.942 | [48] 0.968 | [49] 0.976 | [51] 0.965 | [53] 0.947 | [54] 0.971 | [56] 0.963 | [61] 0.964 | [65] 0.976 | [67] 0.959 | [68] 0.985 | [69] 0.978 | [70] 0.959 | [71] 0.939
active: [11] 0.456 | [15] 0.295 | [16] 0.422 | [17] 0.553 | [21] 0.612 | [23] 0.324 | [24] 0.502 | [25] 0.221 | [26] 0.179 | [27] 0.334 | [28] 0.332 | [29] 0.0602 | [33] 0.477 | [35] 0.351 | [36] 0.425 | [37] 0.65 | [38] 0.652 | [39] 0.571 | [41] 0.438 | [42] 0.4 | [43] 0.499 | [44] 0.201 | [45] 0.547 | [47] 0.677 | [50] 0.48 | [52] 0.438 | [55] 0.247 | [57] 0.406 | [58] 0.633 | [59] 0.445 | [60] 0.578 | [62] 0.396 | [63] 0.614 | [64] 0.371 | [66] 0.232

O=C(NC(=S)Nc1ccc(Cl)cc1)c1ccc([N+](=O)[O-])o1
inactive: S. cerevisiae deletion strains, locus YAL013W, strain DEP1, active compounds read low 0.958 | S. cerevisiae deletion strains, locus YBR229C, strain ROT2, active compounds read low 0.975 | [8] 1.03 | S. cerevisiae deletion strains, locus YDL134C, strain PPH21, active compounds read low 0.999 | S. cerevisiae deletion strains, locus YDR150W, strain NUM1, active compounds read low 0.964 | S. cerevisiae deletion strains, locus YEL061C, strain CIN8, active compounds read low 0.98 | S. cerevisiae deletion strains, locus YGR078C, strain PAC10, active compounds read low 0.963 | [26] 0.714 | S. cerevisiae deletion strains, locus YHR087W, strain rtc3, active compounds read low 0.955 | S. cerevisiae deletion strains, locus YJR043C, strain POL32, active compounds read low 0.985 | S. cerevisiae deletion strains, locus YJR075W, strain HOC1, active compounds read low 0.984 | S. cerevisiae deletion strains, locus YLR039C, strain RIC1, active compounds read low 0.899 | S. cerevisiae deletion strains, locus YLR058C, strain SHM2 (second series), active compounds read low 0.984 | S. cerevisiae deletion strains, locus YLR085C, strain ARP6, active compounds read low 0.892 | S. cerevisiae deletion strains, locus YLR262C, strain YPT6, active compounds read low 0.917 | S. cerevisiae deletion strains, locus YML094W, strain GIM5, active compounds read low 0.945 | S. cerevisiae deletion strains, locus YMR219W, strain ESC1, active compounds read low 0.978 | S. cerevisiae deletion strains, locus YMR263W, strain SAP30, active compounds read low 0.985 | S. cerevisiae deletion strains, locus YNL128W, strain TEP1, active compounds read low 0.979 | S. cerevisiae deletion strains, locus YNL153C, strain GIM3, active compounds read low 0.999 | S. cerevisiae deletion strains, locus YNL298W, strain CLA4 (second series), active compounds read low 0.912 | S. cerevisiae deletion strains, locus YNL322C, strain KRE1, active compounds read low 0.96 | S. cerevisiae deletion strains, locus YNR030W, strain Alg12, active compounds read low 0.956 | S. cerevisiae deletion strains, locus YOL006C, strain TOP1, active compounds read low 0.999 | S. cerevisiae deletion strains, locus YPL055C, strain LGE1, active compounds read low 0.937 | S. cerevisiae deletion strains, locus YPL241C, strain CIN2, active compounds read low 1.08 | S. cerevisiae strains, strain wild type, active compounds read low 0.981
active: S. cerevisiae deletion strains, locus YPR135W, strain CTF4, active compounds read low 0.577
